Source: the supplement of paper PMC10849652
The full data set covers some 8,800 targets. This sample favours those with a hit. About 0.5% of all pairs of compound and target were hits. Unmarked numbers belong to inactive results.

Key:
Experiment in all cases: log2 fold change, soluble protein after heating vs DMSO (PISA); higher = thermal stabilisation; K562 lysate, 10 uM; active = over 0.2 and 3.5 SD of the protein, either way, in both replicates (recomputed)
vemurafenib = compound: CCCS(=O)(=O)Nc1ccc(F)c(C(=O)c2c[nH]c3ncc(-c4ccc(Cl)cc4)cc23)c1F [vemurafenib]
Summary of the method: (§1)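 The values are log-two fold changes in thermal stability compared with solvent controls and come from duplicates. They were obtained by TMTpro 16plex LC-MS/MS, with channel sums equalised, on the supernatant after 21,000xg for 90 min. That supernatant came from crude K562 extract at 1 mg/mL protein treated with 10 μM compound for 30 min, heated for 3 min across 48°C-58°C, pooled and brought to 0.5% NP-40 at 4°C.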

[1] = compound: CCCS(=O)(=O)Nc1ccc(F)c(C(=O)c2c[nH]c3ncc(Cl)cc23)c1F
Summary of the method: as §1

barasertib = compound: CCN(CCCOc1ccc2c(Nc3cc(CC(=O)Nc4cccc(F)c4)[nH]n3)ncnc2c1)CCOP(=O)(O)O [barasertib]
Summary of the method: as §1

[2] = compound: CC[C@@H]1C(=O)N(C)c2cnc(Nc3ccc(C(=O)NC4CCN(C)CC4)cc3OC)nc2N1C1CCCC1
Summary of the method: as §1

volasertib = compound: CC[C@@H]1C(=O)N(C)c2cnc(Nc3ccc(C(=O)N[C@H]4CC[C@H](N5CCN(CC6CC6)CC5)CC4)cc3OC)nc2N1C(C)C [volasertib]
Summary of the method: as §1

[3] = compound: CCn1c(C(=O)N(C2CC2)C2CC2)cc2c3c(ncn3C)c(Nc3cc(C)n(C)n3)nc21
Summary of the method: as §1

[4] = compound: CCn1cc(-c2ccnc3[nH]c(-c4cccc(CN(C)C)c4)cc23)c(-c2ccc(NC(=O)N(C)C)cc2)n1
Summary of the method: as §1

[5] = compound: CN1CCC(CNc2ccc3ncc(-c4cccc(OC(F)(F)F)c4)n3n2)CC1
Summary of the method: as §1

saracatinib = compound: CN1CCN(CCOc2cc(OC3CCOCC3)c3c(Nc4c(Cl)ccc5c4OCO5)ncnc3c2)CC1 [saracatinib]
Summary of the method: as §1

sotrastaurin = compound: CN1CCN(c2nc(C3=C(c4c[nH]c5ccccc45)C(=O)NC3=O)c3ccccc3n2)CC1 [sotrastaurin]
Summary of the method: as §1

Chain of UniProt Q8NA72 (Q8NA72 whole entry, looked up): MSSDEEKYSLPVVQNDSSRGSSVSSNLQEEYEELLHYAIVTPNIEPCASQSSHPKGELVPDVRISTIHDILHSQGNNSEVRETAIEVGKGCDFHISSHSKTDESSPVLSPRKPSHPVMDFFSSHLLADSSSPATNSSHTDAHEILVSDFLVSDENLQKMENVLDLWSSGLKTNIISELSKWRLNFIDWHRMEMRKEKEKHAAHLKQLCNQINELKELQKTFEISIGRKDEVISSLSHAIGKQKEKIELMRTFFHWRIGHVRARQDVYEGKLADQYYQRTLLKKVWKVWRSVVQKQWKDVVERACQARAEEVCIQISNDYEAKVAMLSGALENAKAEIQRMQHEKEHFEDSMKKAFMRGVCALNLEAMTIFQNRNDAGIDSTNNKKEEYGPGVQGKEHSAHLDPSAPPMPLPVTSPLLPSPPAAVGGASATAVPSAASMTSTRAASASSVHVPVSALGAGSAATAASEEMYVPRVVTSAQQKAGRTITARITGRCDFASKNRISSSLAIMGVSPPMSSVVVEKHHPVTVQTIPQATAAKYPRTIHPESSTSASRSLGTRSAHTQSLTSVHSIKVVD
Chain of UniProt Q86UU1 (Q86UU1 whole entry, looked up): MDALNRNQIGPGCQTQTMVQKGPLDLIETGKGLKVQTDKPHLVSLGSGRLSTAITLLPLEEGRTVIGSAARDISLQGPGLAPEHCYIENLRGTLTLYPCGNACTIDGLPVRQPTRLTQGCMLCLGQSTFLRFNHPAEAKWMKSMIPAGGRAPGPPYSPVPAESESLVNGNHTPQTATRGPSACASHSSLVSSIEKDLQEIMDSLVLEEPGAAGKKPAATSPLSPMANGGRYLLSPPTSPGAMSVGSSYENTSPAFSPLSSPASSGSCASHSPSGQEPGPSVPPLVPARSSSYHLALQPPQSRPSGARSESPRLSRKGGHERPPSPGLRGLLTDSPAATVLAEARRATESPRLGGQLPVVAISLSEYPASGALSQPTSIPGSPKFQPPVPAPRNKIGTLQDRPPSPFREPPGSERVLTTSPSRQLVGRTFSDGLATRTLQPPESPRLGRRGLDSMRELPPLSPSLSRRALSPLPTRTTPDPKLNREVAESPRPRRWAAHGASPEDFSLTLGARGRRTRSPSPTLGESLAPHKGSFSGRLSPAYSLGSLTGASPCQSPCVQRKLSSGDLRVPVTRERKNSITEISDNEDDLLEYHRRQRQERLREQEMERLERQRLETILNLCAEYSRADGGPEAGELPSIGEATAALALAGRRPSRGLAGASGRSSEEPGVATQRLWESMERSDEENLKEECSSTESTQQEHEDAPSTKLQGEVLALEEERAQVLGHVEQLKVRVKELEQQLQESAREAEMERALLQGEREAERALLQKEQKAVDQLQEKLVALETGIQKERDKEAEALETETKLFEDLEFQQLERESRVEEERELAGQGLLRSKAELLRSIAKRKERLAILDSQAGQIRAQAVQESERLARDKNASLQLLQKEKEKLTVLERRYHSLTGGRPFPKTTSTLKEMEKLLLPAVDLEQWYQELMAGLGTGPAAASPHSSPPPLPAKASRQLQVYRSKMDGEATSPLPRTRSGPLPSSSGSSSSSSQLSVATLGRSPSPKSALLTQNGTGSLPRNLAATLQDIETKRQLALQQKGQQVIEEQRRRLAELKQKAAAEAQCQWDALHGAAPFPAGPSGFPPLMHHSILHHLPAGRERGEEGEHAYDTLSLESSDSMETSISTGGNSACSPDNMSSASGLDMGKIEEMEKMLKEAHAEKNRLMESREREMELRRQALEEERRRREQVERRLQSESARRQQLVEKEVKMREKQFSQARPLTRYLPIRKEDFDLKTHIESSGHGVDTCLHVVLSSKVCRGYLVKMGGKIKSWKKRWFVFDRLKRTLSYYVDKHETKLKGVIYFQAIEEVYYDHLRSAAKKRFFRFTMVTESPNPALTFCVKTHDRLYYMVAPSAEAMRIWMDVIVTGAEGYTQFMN
Chain of UniProt P48147 (P48147 whole entry, looked up): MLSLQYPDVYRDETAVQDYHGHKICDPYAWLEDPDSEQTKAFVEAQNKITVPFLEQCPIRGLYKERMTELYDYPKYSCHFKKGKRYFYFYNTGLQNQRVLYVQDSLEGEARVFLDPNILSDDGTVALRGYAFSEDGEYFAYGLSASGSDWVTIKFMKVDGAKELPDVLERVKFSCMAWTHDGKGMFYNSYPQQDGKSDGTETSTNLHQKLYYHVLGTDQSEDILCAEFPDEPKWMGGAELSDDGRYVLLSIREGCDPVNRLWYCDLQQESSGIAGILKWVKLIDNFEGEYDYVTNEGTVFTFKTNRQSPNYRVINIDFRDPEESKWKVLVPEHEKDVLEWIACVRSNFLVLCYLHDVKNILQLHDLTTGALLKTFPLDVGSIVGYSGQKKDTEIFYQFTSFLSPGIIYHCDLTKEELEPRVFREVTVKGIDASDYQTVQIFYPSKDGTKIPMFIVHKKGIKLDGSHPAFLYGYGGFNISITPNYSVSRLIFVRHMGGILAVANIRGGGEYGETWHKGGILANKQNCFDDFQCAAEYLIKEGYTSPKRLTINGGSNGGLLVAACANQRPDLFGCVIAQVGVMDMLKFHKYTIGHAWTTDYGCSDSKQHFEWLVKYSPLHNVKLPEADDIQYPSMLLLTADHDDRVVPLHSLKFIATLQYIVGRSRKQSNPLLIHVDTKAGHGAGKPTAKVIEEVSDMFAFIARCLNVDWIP
Chain of UniProt Q13362 (Q13362 whole entry, looked up): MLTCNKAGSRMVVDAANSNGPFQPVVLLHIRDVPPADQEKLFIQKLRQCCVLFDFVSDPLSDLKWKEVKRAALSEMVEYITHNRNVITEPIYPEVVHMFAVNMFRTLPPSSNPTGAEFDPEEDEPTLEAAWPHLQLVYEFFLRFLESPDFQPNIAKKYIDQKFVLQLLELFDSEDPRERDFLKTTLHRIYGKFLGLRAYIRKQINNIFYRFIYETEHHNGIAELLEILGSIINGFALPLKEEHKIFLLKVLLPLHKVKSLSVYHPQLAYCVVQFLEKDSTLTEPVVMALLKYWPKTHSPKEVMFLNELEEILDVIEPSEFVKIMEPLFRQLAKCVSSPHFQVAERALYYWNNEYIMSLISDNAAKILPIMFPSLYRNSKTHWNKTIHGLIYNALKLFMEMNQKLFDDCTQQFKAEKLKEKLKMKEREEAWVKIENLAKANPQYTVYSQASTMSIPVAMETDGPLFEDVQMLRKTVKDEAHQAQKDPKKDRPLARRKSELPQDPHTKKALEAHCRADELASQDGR
Chain of UniProt O00625 (O00625 whole entry, looked up): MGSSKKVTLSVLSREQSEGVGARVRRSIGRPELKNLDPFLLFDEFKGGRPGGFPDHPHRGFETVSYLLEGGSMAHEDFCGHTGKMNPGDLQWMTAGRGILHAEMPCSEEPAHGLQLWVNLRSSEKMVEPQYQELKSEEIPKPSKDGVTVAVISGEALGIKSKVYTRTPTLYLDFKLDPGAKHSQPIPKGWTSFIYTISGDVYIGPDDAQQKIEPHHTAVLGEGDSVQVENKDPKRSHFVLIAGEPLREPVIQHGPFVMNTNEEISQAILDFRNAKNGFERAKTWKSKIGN
Chain of UniProt P28065 (P28065 whole entry, looked up): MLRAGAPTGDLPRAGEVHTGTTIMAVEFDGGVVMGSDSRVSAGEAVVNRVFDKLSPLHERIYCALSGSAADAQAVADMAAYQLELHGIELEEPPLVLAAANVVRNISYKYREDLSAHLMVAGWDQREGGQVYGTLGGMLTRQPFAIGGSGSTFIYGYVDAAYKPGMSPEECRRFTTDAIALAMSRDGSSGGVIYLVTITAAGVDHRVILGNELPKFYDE
Chain of UniProt Q9H939 (Q9H939 whole entry, looked up): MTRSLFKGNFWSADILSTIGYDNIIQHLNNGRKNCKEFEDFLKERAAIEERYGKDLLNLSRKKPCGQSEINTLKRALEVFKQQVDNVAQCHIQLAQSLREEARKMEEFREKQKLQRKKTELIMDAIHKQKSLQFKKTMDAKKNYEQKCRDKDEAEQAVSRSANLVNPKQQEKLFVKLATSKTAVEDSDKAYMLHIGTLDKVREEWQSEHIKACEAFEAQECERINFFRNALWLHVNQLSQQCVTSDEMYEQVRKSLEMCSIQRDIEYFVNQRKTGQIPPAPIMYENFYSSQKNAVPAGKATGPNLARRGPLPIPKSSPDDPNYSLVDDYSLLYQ
Chain of UniProt O94906 (O94906 whole entry, looked up): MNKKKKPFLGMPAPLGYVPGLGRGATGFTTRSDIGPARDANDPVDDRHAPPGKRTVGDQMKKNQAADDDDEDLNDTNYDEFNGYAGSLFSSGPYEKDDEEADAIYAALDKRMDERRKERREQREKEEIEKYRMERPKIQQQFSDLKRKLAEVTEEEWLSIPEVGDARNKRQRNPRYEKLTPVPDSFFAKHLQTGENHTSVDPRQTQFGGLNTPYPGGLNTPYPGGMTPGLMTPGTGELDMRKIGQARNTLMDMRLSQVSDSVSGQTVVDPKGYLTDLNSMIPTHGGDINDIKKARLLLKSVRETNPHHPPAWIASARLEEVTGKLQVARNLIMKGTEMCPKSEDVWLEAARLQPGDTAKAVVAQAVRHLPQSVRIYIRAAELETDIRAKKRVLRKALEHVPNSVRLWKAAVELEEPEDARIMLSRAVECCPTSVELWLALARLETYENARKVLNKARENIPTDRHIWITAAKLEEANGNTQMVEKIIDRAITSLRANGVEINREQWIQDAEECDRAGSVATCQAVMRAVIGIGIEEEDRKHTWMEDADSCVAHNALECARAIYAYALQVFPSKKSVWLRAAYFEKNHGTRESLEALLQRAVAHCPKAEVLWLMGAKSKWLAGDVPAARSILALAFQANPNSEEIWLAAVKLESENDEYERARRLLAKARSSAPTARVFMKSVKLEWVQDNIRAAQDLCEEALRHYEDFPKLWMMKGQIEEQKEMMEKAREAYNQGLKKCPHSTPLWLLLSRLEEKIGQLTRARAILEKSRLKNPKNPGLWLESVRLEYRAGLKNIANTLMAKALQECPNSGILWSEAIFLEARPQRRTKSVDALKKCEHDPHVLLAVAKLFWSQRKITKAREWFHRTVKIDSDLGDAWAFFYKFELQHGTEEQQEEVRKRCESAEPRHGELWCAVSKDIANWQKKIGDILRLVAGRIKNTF

Target | log2 fold change (vemurafenib) | log2 fold change [1] | log2 fold change (barasertib) | log2 fold change [2] | log2 fold change (volasertib) | log2 fold change [3] | log2 fold change [4] | log2 fold change [5] | log2 fold change (saracatinib) | log2 fold change (sotrastaurin)
PPP2R3C (UniProt Q969Q6) | -0.081 | -0.094 | 0.094 | -0.244 | 0 | 0.071 | -0.392 (active) | 0.115 | 0.04 | 
PGLS (UniProt O95336) | -0.033 | -0.027 | 0.067 | -0.055 | 0.027 | 0.036 | 0.051 | -0.114 | 0.039 | 0.006
PTGES2 (UniProt Q9H7Z7) | 0.547 (active) | 0.06 | -0.107 | -0.108 | 0.159 | -0.053 | -0.003 | -0.18 | -0.029 | 0.058
PRMT8 (UniProt Q9NR22) | 0.059 | 0.021 | 0.007 | -0.009 | -0.009 | -0.005 | -0.285 (active) | 0.179 | -0.018 | 0.007
PTP4A1 (UniProt Q93096) | -0.006 | -0.029 | -0.041 | 0.017 | 0.036 | 0.019 | 0.177 | -0.05 | 0.001 | 0
PIR (UniProt O00625) | -0.023 | 0.098 | -0.005 | 0.025 | 0.019 | -0.055 | 0.205 | -0.024 | -0.006 | -0.028
PLEKHO2 (UniProt Q8TD55) | 0.034 | 0.247 | 0.161 | 0.068 | 0.151 | 0.126 | 0.136 | 0.016 | 0.278 | -0.054
PPP2CA (UniProt P67775) | 0.061 | -0.008 | -0.012 | 0.032 | -0.012 | 0.02 | 0.13 | 0.049 | 0.039 | -0.047
POC5 (UniProt Q8NA72) | -0.062 | -0.049 | 0.014 | 0.17 | 0 | -0.045 | 0.021 | -0.011 | -0.087 | -0.046
PPP1R14C (UniProt Q8TAE6) | -0.183 | 0.008 | 0.002 | -0.084 | 0.037 | 0.072 | -0.217 | 0.017 | -0.022 | 
PREP (UniProt P48147) | 0.028 | 0.011 | -0.003 | -0.025 | -0.025 | 0.023 | 0.008 | -0.013 | 0.005 | 0.001
PSTPIP2 (UniProt Q9H939) | 0.022 | 0.018 | 0.01 | -0.029 | -0.037 | -0.007 | 0.063 | -0.09 | 0.032 | 0
PFKP (UniProt Q01813) | -0.047 | -0.056 | 0.018 | -0.005 | 0.015 | -0.007 | 0.052 | -0.033 | 0.008 | -0.025
PELO (UniProt Q9BRX2) | 0 | 0.021 | 0.037 | -0.115 | -0.066 | -0.014 | 0.404 (active) | -0.183 | -0.001 | -0.018
POLR2G (UniProt P62487) | -0.014 | 0.02 | -0.003 | 0.03 | 0.023 | 0 | 0.025 | 0.05 | 0.016 | 0.011
PICALM (UniProt Q13492) | -0.004 | -0.004 | 0.037 | 0.04 | 0.014 | 0.004 | 0.098 | -0.021 | 0.009 | -0.061
PPP2R5C isoform 4 (UniProt Q13362) | 0.029 | 0.02 | -0.001 | 0.018 | -0.002 | 0.022 | -0.02 | -0.038 | 0.017 | -0.036
PRMT7 (UniProt Q9NVM4) | 0.058 | -0.006 | 0.018 | -0.02 | 0.001 | -0.013 | 0.013 | 0.003 | 0.045 | 0.009
PRKRA (UniProt O75569) | -0.012 | 0.031 | -0.042 | -0.082 | -0.052 | 0.041 | 0 | -0.016 | 0.03 | 0.009
PCYT1B (UniProt Q9Y5K3) | 0.013 | 0.011 | 0.012 | 0.046 | 0.017 | 0.008 | -0.094 | 0.063 | 0.012 | -0.002
PHLDB1 (UniProt Q86UU1) | -0.071 | 0.162 | 0.01 | 0.033 | -0.044 | 0.001 | 0.095 | -0.014 | 0.005 | -0.049
PGGT1B (UniProt P53609) | -0.159 | 0.004 | 0 | -0.041 | 0.1 | 0.006 | 0.011 | 0.008 | 0.028 | -0.029
PRPF6 (UniProt O94906) | -0.019 | 0.004 | 0.039 | -0.057 | -0.015 | 0.019 | 0.034 | -0.049 | 0.009 | 0.025
PSMB9 (UniProt P28065) | -0.105 | 0.037 | 0.158 | 0.335 (active) | 0.028 | -0.06 | -0.165 | 0.027 | 0.037 | 0.018
PTPN2 (UniProt P17706) | 0.027 | -0.017 | 0.051 | -0.028 | 0 | 0.005 | -0.084 | -0.031 | -0.052 | 0.011
POLR3E (UniProt Q9NVU0) | 0.011 | 0.02 | 0.003 | 0.018 | -0.004 | -0.012 | 0.035 | 0.012 | 0.017 | 0.048
POGK (UniProt Q9P215) | -0.035 | 0.114 | 0.011 | -0.005 | 0.033 | -0.027 | -0.397 (active) | 0.034 | 0.017 | 0.013
PFKFB3 isoform 4 (UniProt Q16875) | -0.022 | 0.134 | 0.003 | -0.003 | 0.067 | 0.037 | 0.003 | -0.046 | -0.024 | 0.034
